{
  "source": "the supplement of paper PMC10121225",
  "note": "Structures can show the parent of a compound that is named as a salt.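 Note: immunostained co-cultures imaged by high-content microscopy, Z-score per plate against mean and SD of 0.1% DMSO wells, compounds added on differentiation day 18, analysed day 21.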",
  "data": [
    {"test_system": "hN + hpA co-culture (H1 iNGN2 human neurons + human primary astrocytes)", "experiment": "presynaptic density (SYNAPSIN1 puncta per MAP2 neurite area), Z-score vs DMSO controls; higher = more presynaptic puncta (synapse-promoting)", "details": "3 µM; 72 h", "values": [
      {"compound": "COc1ccc([C@]2(C#N)CC[C@@H](C(=O)O)CC2)cc1OC1CCCC1", "note": "[Cilomilast]", "presynaptic density (Z-score)": -0.137},
      {"compound": "CC(C)c1ccc(NC(=O)Cn2cnc3c2c(=O)n(C)c(=O)n3C)cc1", "presynaptic density (Z-score)": -0.215},
      {"compound": "COc1cc(OC)c(NC(=O)Nc2cc(C)on2)cc1Cl", "presynaptic density (Z-score)": -0.694},
      {"compound": "COc1cc(N2CCC(N)CC2)ccc1Nc1ncc(Cl)c(-c2c[nH]c3ccccc23)n1", "presynaptic density (Z-score)": -0.26},
      {"compound": "C[C@H](CS)C(=O)N1CCC[C@H]1C(=O)O", "note": "[Captopril]", "presynaptic density (Z-score)": -1.61},
      {"compound": "COC(=O)C1=C(C#N)NC(C)=C(C(=O)OC(C)C)C1c1cccc([N+](=O)[O-])c1", "note": "(stereo not given) [Nilvadipine]", "presynaptic density (Z-score)": -0.965},
      {"compound": "CCOC(=O)CCNc1cc(N2CCc3ccccc3CC2)nc(-c2ccccn2)n1", "presynaptic density (Z-score)": -3.3},
      {"compound": "O=S(=O)(c1ccccc1)N(CC(F)(F)F)c1ccc(C(O)(C(F)(F)F)C(F)(F)F)cc1", "presynaptic density (Z-score)": -0.732},
      {"compound": "Nc1nc(CC(=O)Nc2ccc(CCNC[C@H](O)c3ccccc3)cc2)cs1", "note": "[Mirabegron]", "presynaptic density (Z-score)": -0.111},
      {"compound": "Cc1ccccc1C(=O)Nc1ccc(C(=O)N2CCCC(O)c3cc(Cl)ccc32)c(C)c1", "note": "(stereo not given) [Tolvaptan]", "presynaptic density (Z-score)": 0.77},
      {"compound": "O=[N+]([O-])c1ccc2c(c1)S(=O)(=O)C=C2", "note": "[6-Nitrobenzo[b]thiophene 1,1-dioxide]", "presynaptic density (Z-score)": 0.915},
      {"compound": "c1ccc(CC2=NCCN2)cc1", "note": "[Tolazoline HCl]", "presynaptic density (Z-score)": -0.161},
      {"compound": "O=C(O)c1cccc(-c2noc(-c3ccccc3F)n2)c1", "note": "[Ataluren (PTC124)]", "presynaptic density (Z-score)": -0.0102},
      {"compound": "CC12CC3CC(C)(C1)CC(N)(C3)C2", "presynaptic density (Z-score)": -1.67},
      {"compound": "CC1COCCN1c1cc(C2(S(C)(=O)=O)CC2)nc(-c2cccc3[nH]ccc23)n1", "note": "(stereo not given)", "presynaptic density (Z-score)": 0.445},
      {"compound": "CC1(C)CCC(c2ccc(Cl)cc2)=C(CN2CCN(c3ccc(C(=O)NS(=O)(=O)c4ccc(N[C@H](CCN5CCOCC5)CSc5ccccc5)c(S(=O)(=O)C(F)(F)F)c4)cc3)CC2)C1", "presynaptic density (Z-score)": 0.29},
      {"compound": "NC(=O)Nc1sc(-c2ccc(F)cc2)cc1C(N)=O", "presynaptic density (Z-score)": -1.69},
      {"compound": "CC(C(O)c1ccc(O)cc1)N1CCC(Cc2ccccc2)CC1", "note": "(stereo not given) [Ifenprodil Tartrate_Selleck]", "presynaptic density (Z-score)": -0.233},
      {"compound": "CS(=O)(=O)N1CCN(Cc2cc3nc(-c4cccc5[nH]ncc45)nc(N4CCOCC4)c3s2)CC1", "note": "[GDC 0941 bismesylate]", "presynaptic density (Z-score)": 1.26},
      {"compound": "CN(C)Cc1ccc(-c2nc3cccc4c3n2CCNC4=O)cc1", "presynaptic density (Z-score)": -0.178},
      {"compound": "NCC(=O)Nc1ccc(-n2nc(C(F)(F)F)cc2-c2ccc3c(ccc4ccccc43)c2)cc1", "presynaptic density (Z-score)": -0.52},
      {"compound": "NC(=O)c1cccc(-c2cc(Nc3ccc(OC(F)(F)F)cc3)ncn2)c1", "presynaptic density (Z-score)": -1.31},
      {"compound": "CO[C@H]1C[C@@H]2CC[C@@H](C)[C@@](O)(O2)C(=O)C(=O)N2CCCC[C@H]2C(=O)O[C@H]([C@H](C)C[C@@H]2CC[C@@H](OCCO)[C@H](OC)C2)CC(=O)[C@H](C)/C=C(\\C)[C@@H](O)[C@@H](OC)C(=O)[C@H](C)C[C@H](C)/C=C/C=C/C=C/1C", "note": "[Everolimus (RAD001)]", "presynaptic density (Z-score)": -1.63},
      {"compound": "COc1cc(-c2ncn(/C=C\\C(=O)OC(C)C)n2)cc(C(F)(F)F)c1", "presynaptic density (Z-score)": -0.959},
      {"compound": "CC1(COc2ccc3c(c2)ncn3-c2ccc3cccc(N4CCC(N)CC4)c3n2)COC1", "presynaptic density (Z-score)": -0.296}
    ]}
  ]
}
